Molecules are shown by their SMILES. Compounds without any hit were thinned out: in the full panel of roughly 83,000, 20% have a hit.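 Single-dose data. Exposure time 48 hours. Values below 10 considered active.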 Values without a mark were called inactive. Active and inactive are the calls of the source.

Drawing on PubChem BioAssay (NCI), this text covers growth for 14 compounds.

Test systems include HCT-15 colon; HT29 colon; SNB-75 CNS; SNB-19 CNS; U251 CNS; PC-3 prostate; SK-MEL-5 melanoma; UACC-62 melanoma; LOX IMVI melanoma; SK-MEL-28 melanoma.
Holding throughout (experiment): NCI-60 one-dose screen, 48 h (100 = growth as untreated, 0 = no growth, -100 = all killed)
Holding throughout (conditions): 10 µM unless noted

On to `Cc1nc(N)nc(SCc2ccccc2)c1Br`, for which the growth was 102% in the experiment on HCT-15 colon; 92.8% in the experiment with HT29 colon; 87.3% in the experiment with SNB-75 CNS; 99.3% in the experiment with SNB-19 CNS; 85.4% in the experiment on U251 CNS; 83.8% in the experiment on PC-3 prostate. The growth is 88.4% with SK-MEL-5 melanoma, 75.8% in the experiment on UACC-62 melanoma, 95.7% in the experiment with LOX IMVI melanoma and 106% in the experiment on SK-MEL-28 melanoma.

Regarding `Nc1nc(-c2cc3c(cc2Cl)NC(=O)/C3=C/c2ccccc2)cs1`, the growth in the experiment on HCT-15 colon is 35.5%; in the experiment with HT29 colon it was 35.8%; in the experiment on SNB-75 CNS, 64.8%; with SNB-19 CNS, 59.7%; with U251 CNS, 40.3%; with PC-3 prostate, 46.4%. Moreover, the growth in the experiment on SK-MEL-5 melanoma was 24.7%; in the experiment with UACC-62 melanoma it was 43%; in the experiment on LOX IMVI melanoma, 3.66% (active); in the experiment on SK-MEL-28 melanoma, 76.1%.

For the compound `CCOC(=O)c1noc2c1CCc1c-2cn(Cc2ccc(OC)cc2)c1-c1cc(OC)c(OC)c(OC)c1`, the growth is 23.5% in the experiment on HCT-15 colon; 4.06% (active) in the experiment on HT29 colon; 14% in the experiment with SNB-75 CNS; 24.4% in the experiment on SNB-19 CNS; 18.4% in the experiment with U251 CNS; 25.3% in the experiment on PC-3 prostate. Besides, the growth is 16.9% with SK-MEL-5 melanoma, 22.4% with UACC-62 melanoma, 42.3% in the experiment on LOX IMVI melanoma and 58.1% in the experiment on SK-MEL-28 melanoma.

As for `O=C(Nc1ccc(-n2cc(-c3ccncc3)c(-c3ccc(O)c(Cl)c3)n2)cc1)c1ccc(Cl)c(Cl)c1`, the growth in the experiment on HCT-15 colon was 18.2%; with HT29 colon, -10.4% (active); in the experiment on SNB-75 CNS, 70%; in the experiment with SNB-19 CNS, 59.6%; with U251 CNS it was 26.8%; in the experiment on PC-3 prostate it was 20.2%. Also, the growth in the experiment on SK-MEL-5 melanoma was -20.3% (active); with UACC-62 melanoma, 59.1%; in the experiment with LOX IMVI melanoma, -29.1% (active); in the experiment with SK-MEL-28 melanoma, 59.7%.

`C[C@@H]1CC2C3C[C@H](F)C4=CC(=O)C=C[C@]4(C)[C@@]3(F)[C@@H](O)C[C@]2(C)[C@@]1(O)C(=O)CO` (stereo not given in full): the growth in the experiment with HCT-15 colon is 101%; in the experiment on HT29 colon, 102%; in the experiment with SNB-75 CNS, 132%; with SNB-19 CNS, 91.8%; in the experiment on U251 CNS, 105%; in the experiment with PC-3 prostate it was 86.1%. Besides, the growth was 90.4% in the experiment on SK-MEL-5 melanoma, 97.3% in the experiment with UACC-62 melanoma, 92.1% with LOX IMVI melanoma and 108% in the experiment with SK-MEL-28 melanoma.

For `C/C(=N/O)c1ccc(NC(=O)Cn2nc(-c3ccc(Cl)cc3)nc2N)cc1`, the growth was 114% in the experiment on HCT-15 colon; 86.8% with HT29 colon; 87.3% in the experiment with SNB-75 CNS; 89.1% in the experiment with SNB-19 CNS; 90.3% with U251 CNS; 71.8% with PC-3 prostate. Also, the growth in the experiment with SK-MEL-5 melanoma is 98.1%; in the experiment on UACC-62 melanoma, 91.8%; in the experiment with LOX IMVI melanoma it was 97%; in the experiment on SK-MEL-28 melanoma, 114%.

With `COc1ccc(/C=N/C2=NNC(C)(c3ccccc3O)N2C(Cc2c[nH]c3ccccc23)C(=O)O)cc1` (stereo not given), the growth in the experiment on HCT-15 colon was 39.7%; in the experiment with HT29 colon it was 5.86% (active); with SNB-75 CNS it was 32.5%; with SNB-19 CNS it was 27.8%; in the experiment with U251 CNS it was 21%; in the experiment on PC-3 prostate, 23.8%. The growth in the experiment on SK-MEL-5 melanoma is -78.3% (active); in the experiment on UACC-62 melanoma, 17.7%; with LOX IMVI melanoma it was 19.2%; in the experiment with SK-MEL-28 melanoma, 33.5%.

On to `Cc1cccc[n+]1CCC[n+]1ccccc1C`, for which the growth is 96.7% in the experiment on HCT-15 colon; 94.1% in the experiment with HT29 colon; 103% in the experiment with SNB-75 CNS; 111% in the experiment with SNB-19 CNS; 101% in the experiment with U251 CNS; 95.4% in the experiment on PC-3 prostate. Further, the growth in the experiment on SK-MEL-5 melanoma is 101%; with UACC-62 melanoma it was 109%; in the experiment on LOX IMVI melanoma, 96.9%; in the experiment on SK-MEL-28 melanoma it was 103%.

Consider `CN(C)C(=O)Nc1nc2cc(Cl)c(Cl)cc2[nH]1`, for which the growth in the experiment with HCT-15 colon is 26.1%; in the experiment with HT29 colon, 5.63% (active); in the experiment with SNB-75 CNS it was 14.7%; in the experiment with SNB-19 CNS it was 27%; in the experiment on U251 CNS, 25.6%; in the experiment with PC-3 prostate, 18.9%. The growth in the experiment with SK-MEL-5 melanoma was 19%; with UACC-62 melanoma it was 23.1%; in the experiment on LOX IMVI melanoma, 47.8%; in the experiment on SK-MEL-28 melanoma, 73.4%.

As to `COc1ccc(SC2c3ccc(O)cc3Oc3nc(N)c(C#N)c(N)c32)cc1` (stereo not given), the growth in the experiment with HCT-15 colon is 85%; in the experiment with HT29 colon, 101%; with SNB-75 CNS it was 84.7%; in the experiment with SNB-19 CNS it was 78.6%; with U251 CNS, 60.9%; in the experiment with PC-3 prostate it was 56.1%. In addition, the growth in the experiment with SK-MEL-5 melanoma is 55.7%; in the experiment on UACC-62 melanoma, 105%; with LOX IMVI melanoma it was 33.7%; in the experiment with SK-MEL-28 melanoma, 106%.

On to `C=CCn1c(SCC(=O)Nc2ccc(C(=O)/C=C/c3cc(OC)c(OC)c(OC)c3)cc2)nnc1-c1ccc(OC)cc1`, for which the growth is -1.54% (active) with HCT-15 colon; -27.9% (active) in the experiment on HT29 colon; 6.75% (active) in the experiment with SNB-75 CNS; 14.3% with SNB-19 CNS; -65.2% (active) in the experiment on U251 CNS; 25.1% with PC-3 prostate. The growth is 1.15% (active) with SK-MEL-5 melanoma, -6.54% (active) in the experiment on UACC-62 melanoma, -43.5% (active) in the experiment with LOX IMVI melanoma and 10.1% with SK-MEL-28 melanoma.

Take `c1nc(SC2=NCCN2)c2[nH]cnc2n1`: the growth with HCT-15 colon is 57.8%; in the experiment with HT29 colon, 35.3%; with SNB-75 CNS, 52.7%; in the experiment with SNB-19 CNS, 103%; in the experiment on U251 CNS, 79.4%; in the experiment with PC-3 prostate, 57.5%. Also, the growth in the experiment with SK-MEL-5 melanoma was 79.1%; with UACC-62 melanoma, 19.1%; in the experiment on LOX IMVI melanoma it was 6.53% (active); with SK-MEL-28 melanoma, 95.4%.

Regarding `COc1ccc2c(c1)OC(N)=C(C#N)C2c1ccc(F)c(F)c1` (stereo not given), the growth with HCT-15 colon is 29.6%; in the experiment with HT29 colon it was 3.2% (active); in the experiment on SNB-75 CNS, 9.47% (active); in the experiment on SNB-19 CNS, 28.7%; in the experiment with U251 CNS it was 31%; with PC-3 prostate, 24.2%. The growth was 24.2% in the experiment with SK-MEL-5 melanoma, 38.1% with UACC-62 melanoma, 54.2% in the experiment on LOX IMVI melanoma and 68.2% in the experiment on SK-MEL-28 melanoma.

Turning to `O=C(Nc1cccc(-n2ccc3c(NC(=O)c4ccccc4)nccc32)c1)Nc1ccc(Cl)c(C(F)(F)F)c1`, the growth in the experiment with HCT-15 colon is 10.6%; in the experiment with HT29 colon it was -38.9% (active); in the experiment with SNB-75 CNS, 54.7%; in the experiment with SNB-19 CNS, 24.8%; with U251 CNS, 9.27% (active); in the experiment on PC-3 prostate, 20.4%. For the same compound, the growth in the experiment on SK-MEL-5 melanoma was -35.5% (active); with UACC-62 melanoma it was 20.9%; with LOX IMVI melanoma it was 11.8%; in the experiment with SK-MEL-28 melanoma it was 44.5%.
